Results from the supplement of paper PMC11732987, “Enantioselective OTUD7B fragment discovery through chemoproteomics screening and high-throughput optimisation” (Communications Chemistry, 2025).

Columns and labels:
Experiment in all cases: log2 ratio of Biotin-Ahx-Ub-VS probe labelling (fragment/DMSO); higher = less target engagement (more negative = stronger competition), active = hit call of the paper (q ≤ 0.05, log2 ratio ≤ -1)
Conditions in all cases: compound concentration: 200 uM; treatment time: 3 h
USP34 = USP34 (UniProt Q70CQ2)
Chain of USP34 (Q70CQ2 whole entry, the tested form may be a part): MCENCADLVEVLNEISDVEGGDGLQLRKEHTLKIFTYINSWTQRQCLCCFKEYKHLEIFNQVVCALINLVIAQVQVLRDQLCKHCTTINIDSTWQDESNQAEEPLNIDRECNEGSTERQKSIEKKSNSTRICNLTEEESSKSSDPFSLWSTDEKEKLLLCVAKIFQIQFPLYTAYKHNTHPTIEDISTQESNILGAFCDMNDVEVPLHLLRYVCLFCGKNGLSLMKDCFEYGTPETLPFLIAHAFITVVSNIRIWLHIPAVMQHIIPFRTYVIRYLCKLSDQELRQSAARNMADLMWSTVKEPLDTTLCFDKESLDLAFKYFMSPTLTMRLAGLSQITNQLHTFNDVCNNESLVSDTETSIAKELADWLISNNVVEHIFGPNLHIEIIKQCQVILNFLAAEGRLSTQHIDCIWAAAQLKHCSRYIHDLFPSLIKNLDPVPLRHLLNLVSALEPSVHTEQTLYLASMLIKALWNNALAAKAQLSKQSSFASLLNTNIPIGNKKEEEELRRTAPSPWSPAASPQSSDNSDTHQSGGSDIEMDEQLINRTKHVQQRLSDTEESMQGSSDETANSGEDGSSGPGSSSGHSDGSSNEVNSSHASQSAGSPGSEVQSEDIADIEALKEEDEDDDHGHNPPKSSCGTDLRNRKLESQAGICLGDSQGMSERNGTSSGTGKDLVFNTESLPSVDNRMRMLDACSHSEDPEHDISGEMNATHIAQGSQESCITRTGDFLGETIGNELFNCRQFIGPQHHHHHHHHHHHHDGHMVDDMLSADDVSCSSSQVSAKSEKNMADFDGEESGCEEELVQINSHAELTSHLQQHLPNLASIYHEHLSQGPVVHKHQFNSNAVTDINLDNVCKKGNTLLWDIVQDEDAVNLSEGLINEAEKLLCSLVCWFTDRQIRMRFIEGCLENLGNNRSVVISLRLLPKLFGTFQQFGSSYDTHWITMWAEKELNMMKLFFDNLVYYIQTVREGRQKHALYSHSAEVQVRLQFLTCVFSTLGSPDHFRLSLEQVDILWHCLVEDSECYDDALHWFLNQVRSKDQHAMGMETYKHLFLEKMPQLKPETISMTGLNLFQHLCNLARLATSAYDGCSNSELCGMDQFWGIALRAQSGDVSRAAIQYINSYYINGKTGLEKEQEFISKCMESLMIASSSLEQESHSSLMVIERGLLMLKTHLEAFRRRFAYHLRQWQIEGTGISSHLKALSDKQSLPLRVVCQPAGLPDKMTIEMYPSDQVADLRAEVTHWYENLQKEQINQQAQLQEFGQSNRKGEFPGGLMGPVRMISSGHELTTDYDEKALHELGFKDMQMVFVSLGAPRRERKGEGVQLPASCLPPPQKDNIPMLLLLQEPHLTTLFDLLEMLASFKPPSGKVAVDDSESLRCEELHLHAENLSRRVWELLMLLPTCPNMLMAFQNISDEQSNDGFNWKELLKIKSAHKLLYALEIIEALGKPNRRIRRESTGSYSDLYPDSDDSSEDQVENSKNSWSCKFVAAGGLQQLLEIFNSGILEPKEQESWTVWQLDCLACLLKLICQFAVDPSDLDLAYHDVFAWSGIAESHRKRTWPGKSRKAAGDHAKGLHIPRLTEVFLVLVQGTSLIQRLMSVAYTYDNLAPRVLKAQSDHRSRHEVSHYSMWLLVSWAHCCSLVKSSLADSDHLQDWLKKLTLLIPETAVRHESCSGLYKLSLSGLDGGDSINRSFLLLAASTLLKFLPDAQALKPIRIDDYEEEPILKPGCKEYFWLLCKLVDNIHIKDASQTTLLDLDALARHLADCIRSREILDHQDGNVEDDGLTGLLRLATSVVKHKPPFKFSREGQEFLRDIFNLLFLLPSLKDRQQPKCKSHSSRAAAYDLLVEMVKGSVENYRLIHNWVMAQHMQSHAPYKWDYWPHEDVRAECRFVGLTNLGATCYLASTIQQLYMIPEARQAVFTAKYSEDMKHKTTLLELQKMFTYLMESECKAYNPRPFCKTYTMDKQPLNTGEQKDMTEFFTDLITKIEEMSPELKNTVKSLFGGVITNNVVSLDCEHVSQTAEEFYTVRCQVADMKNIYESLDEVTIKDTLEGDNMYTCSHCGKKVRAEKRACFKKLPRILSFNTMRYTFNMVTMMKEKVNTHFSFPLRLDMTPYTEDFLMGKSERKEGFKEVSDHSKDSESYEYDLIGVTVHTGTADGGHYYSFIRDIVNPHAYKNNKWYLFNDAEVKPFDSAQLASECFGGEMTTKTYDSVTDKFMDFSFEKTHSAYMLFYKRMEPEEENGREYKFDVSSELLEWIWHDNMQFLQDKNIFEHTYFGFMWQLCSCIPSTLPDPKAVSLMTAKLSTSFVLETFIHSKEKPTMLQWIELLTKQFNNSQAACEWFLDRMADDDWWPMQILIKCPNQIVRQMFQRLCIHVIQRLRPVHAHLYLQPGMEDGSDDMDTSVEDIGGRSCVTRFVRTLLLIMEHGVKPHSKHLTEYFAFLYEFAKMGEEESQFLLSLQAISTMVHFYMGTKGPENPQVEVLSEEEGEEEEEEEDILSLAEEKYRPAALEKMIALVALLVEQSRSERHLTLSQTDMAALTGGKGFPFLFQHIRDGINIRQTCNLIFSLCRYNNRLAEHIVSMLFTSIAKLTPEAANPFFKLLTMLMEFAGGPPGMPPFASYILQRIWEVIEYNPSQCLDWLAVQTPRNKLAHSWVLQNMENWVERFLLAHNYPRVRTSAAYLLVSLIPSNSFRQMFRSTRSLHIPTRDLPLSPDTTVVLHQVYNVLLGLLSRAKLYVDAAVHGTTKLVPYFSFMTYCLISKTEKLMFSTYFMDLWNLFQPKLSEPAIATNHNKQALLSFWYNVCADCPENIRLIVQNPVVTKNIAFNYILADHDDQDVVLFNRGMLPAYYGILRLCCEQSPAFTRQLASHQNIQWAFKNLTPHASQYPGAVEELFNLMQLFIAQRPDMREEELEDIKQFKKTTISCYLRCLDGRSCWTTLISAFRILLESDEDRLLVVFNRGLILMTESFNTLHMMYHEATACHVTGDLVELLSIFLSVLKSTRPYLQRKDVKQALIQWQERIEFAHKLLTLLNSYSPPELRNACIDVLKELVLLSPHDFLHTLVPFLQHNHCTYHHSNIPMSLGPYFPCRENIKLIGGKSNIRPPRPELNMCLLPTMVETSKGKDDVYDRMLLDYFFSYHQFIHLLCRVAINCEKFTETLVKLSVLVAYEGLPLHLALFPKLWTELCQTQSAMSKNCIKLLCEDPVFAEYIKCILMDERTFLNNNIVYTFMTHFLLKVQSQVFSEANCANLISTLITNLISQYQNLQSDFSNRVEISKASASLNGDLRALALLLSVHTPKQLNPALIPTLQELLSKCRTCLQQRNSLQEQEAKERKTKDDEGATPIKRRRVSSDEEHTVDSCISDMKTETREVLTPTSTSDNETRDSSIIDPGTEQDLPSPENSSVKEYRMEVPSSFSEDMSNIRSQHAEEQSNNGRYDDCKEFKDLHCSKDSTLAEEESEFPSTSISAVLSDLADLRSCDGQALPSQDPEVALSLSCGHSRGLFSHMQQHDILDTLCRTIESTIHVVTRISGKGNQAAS
In short: (§1)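 Using Biotin-Ahx-Ub-VS at 0.5 µM final for 1 h, DUBs were labelled in HEK293T lysate (495 µg per sample) that had first been treated in triplicate with fragment at 200 µM or vehicle for 3 h. NeutrAvidin enrichment, LysC and trypsin digestion and diaPASEF LC-MS/MS followed. Spectronaut label-free quantities were global-median-normalised. Values are average log2 fragment/vehicle ratios by unpaired t-test, using proteins with ≥2 unique peptides.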

USP36 = molecular target: T1, USP36 (UniProt Q9P275)
T1 sequence (whole entry): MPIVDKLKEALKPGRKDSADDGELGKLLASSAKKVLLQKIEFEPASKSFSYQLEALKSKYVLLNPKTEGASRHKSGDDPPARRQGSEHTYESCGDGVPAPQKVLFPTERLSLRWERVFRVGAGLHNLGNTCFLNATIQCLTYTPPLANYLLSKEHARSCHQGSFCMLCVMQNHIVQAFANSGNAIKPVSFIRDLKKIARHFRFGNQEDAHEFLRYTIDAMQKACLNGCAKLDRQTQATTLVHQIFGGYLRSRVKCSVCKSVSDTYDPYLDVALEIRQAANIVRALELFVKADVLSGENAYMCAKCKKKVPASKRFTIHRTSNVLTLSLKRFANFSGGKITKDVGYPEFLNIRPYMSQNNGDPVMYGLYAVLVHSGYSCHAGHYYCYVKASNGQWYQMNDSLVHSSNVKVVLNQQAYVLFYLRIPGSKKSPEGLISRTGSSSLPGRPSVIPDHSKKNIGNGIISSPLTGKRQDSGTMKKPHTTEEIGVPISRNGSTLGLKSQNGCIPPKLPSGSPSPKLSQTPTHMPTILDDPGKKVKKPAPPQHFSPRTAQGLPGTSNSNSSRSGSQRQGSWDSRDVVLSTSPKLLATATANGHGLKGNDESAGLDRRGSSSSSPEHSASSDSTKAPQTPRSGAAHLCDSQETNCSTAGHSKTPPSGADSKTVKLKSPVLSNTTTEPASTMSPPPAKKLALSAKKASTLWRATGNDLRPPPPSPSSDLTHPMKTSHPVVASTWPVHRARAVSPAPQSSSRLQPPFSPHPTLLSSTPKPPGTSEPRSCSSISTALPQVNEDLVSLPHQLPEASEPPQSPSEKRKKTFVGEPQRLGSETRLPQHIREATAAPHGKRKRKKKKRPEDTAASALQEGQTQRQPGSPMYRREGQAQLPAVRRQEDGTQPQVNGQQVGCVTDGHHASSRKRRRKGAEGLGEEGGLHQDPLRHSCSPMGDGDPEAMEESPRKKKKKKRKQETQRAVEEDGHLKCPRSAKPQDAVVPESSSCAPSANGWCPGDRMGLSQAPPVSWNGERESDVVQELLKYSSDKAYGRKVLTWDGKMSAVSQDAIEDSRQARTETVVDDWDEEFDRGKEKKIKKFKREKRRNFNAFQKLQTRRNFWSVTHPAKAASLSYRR
In short: as §1

USP38 = molecular target: T2, USP38 (UniProt Q8NB14)
T2 sequence (whole entry): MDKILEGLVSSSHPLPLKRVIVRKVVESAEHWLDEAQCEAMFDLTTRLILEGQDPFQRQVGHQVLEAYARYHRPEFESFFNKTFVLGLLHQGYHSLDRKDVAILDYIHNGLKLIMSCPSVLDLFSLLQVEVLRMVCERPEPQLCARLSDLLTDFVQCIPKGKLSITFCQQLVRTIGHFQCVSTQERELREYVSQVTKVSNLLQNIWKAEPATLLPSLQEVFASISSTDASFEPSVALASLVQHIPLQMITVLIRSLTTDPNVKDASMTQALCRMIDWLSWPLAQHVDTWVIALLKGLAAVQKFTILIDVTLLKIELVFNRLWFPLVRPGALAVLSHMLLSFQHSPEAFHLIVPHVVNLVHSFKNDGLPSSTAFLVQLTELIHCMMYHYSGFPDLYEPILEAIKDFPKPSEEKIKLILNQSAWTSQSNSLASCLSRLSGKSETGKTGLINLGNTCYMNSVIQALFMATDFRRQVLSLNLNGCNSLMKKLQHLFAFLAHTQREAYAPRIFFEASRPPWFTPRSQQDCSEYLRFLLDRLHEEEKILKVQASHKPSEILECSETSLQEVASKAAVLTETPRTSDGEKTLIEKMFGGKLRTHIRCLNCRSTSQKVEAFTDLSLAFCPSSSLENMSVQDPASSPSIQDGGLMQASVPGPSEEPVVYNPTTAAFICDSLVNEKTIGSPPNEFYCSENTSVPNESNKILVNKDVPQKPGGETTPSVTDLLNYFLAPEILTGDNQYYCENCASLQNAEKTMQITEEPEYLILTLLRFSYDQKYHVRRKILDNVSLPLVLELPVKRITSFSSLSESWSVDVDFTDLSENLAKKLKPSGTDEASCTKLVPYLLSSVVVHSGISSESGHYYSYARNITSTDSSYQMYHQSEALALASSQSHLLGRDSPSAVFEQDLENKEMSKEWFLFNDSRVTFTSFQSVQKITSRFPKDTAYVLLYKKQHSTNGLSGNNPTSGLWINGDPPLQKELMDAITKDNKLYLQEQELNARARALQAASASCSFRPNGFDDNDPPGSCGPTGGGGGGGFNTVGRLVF
In short: as §1

USP39 = molecular target: T3, USP39 (UniProt Q53GS9)
T3 sequence (whole entry): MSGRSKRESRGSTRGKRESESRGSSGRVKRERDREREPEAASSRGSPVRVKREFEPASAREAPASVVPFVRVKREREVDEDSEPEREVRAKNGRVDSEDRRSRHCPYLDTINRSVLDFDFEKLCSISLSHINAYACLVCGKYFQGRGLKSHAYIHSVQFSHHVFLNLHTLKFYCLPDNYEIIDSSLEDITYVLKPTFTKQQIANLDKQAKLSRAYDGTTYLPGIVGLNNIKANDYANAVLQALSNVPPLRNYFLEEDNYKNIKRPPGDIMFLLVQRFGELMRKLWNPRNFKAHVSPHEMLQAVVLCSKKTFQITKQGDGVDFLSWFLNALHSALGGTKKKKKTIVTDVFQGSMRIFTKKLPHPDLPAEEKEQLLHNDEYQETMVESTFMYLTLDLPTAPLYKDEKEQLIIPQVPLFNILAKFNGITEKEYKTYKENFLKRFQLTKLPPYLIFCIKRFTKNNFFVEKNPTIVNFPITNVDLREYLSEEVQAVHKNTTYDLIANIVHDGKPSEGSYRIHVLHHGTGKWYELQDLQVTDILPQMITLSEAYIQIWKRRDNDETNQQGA
In short: as §1

USP4 = molecular target: T4, USP4 (UniProt Q13107)
T4 sequence (whole entry): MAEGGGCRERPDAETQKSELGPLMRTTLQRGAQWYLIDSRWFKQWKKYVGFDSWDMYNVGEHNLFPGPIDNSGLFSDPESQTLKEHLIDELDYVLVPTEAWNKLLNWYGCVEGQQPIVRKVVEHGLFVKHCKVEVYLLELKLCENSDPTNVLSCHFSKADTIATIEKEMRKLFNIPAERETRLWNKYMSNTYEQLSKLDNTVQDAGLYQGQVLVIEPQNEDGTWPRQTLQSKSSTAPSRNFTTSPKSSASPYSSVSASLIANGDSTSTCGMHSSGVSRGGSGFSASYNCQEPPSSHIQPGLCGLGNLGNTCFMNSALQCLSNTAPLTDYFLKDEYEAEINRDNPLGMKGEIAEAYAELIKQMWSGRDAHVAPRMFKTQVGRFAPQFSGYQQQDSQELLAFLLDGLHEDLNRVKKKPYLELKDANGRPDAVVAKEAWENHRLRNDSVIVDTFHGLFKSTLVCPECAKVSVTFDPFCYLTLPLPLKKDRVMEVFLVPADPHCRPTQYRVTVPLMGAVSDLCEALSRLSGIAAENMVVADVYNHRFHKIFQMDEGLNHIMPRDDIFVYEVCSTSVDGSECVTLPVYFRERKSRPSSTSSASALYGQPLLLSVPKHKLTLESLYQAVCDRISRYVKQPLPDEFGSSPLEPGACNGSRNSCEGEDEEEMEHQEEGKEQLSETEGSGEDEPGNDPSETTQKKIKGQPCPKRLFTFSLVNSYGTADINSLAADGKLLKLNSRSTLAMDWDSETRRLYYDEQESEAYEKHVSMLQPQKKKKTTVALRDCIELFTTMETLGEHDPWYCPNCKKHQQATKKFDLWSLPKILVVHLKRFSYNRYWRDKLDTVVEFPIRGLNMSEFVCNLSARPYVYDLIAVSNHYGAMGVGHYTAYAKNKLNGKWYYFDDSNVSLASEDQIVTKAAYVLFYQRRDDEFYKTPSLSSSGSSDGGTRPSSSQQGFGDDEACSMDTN
In short: as §1

Measured: log2 ratio of Biotin-Ahx-Ub-VS probe labelling

O=C(CCl)N1CCCC1c1ccsc1 (stereo not given)
inactive: USP34 -0.191 | USP36 -0.111 | USP38 -0.0937 | USP39 -0.0825 | USP4 -0.821
